Values joined by “and” are separate entries in the source; they are usually repeats but may differ in a detail not shown here. Equal entries are not always repeated. About 3,000 (1%) of roughly 290,000 compounds were called active. Only a selection was taken, and actives are over-represented in it overall. Values without a mark were called inactive. Rule as the data show it: active = inhibition mostly above about 36% (no sharp cut-off); inactive = mostly below about 34%.

A short description of this experiment: NOD1 signaling inhibitors, primary screen, cell-based, luminescence, uHTS (AID 1578).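 Also: HEK-293T reporter cells stimulated with the NOD1 agonist gamma-tri-DAP.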 The settings on record: NOD1-driven NF-kB luciferase reporter cells, at 4 µM, active compounds read high.
As for `O=C(O)c1ccc(Cl)cc1NC(=O)C1CCCO1` (centres undefined), the inhibition is -22%.

`COc1cccc(C(=O)Nc2ccc3c(c2)CCCN3C(=O)c2cccs2)c1OC`: the inhibition was 56.1% (active).

Turning to `Cc1ccc(C(=O)N2CCN=C2SCc2ccc([N+](=O)[O-])cc2)cc1`, the inhibition is 35.5%.

As to `Cc1ccsc1/C=N/NC(=O)c1cc(-c2ccncc2)nc2ccccc12`, the inhibition is 69.5% (active).

Take `Cn1ccs/c1=N\C(=O)Nc1cccc(Cl)c1`: the inhibition is 110% (active).

Consider `COc1cccc2c1cc1c(=O)n(CC(=O)N3CCCCCC3)nc(C)n12`, for which the inhibition was -16%.

As for `Cc1cc(NS(=O)(=O)c2ccc(NC(=O)C(C)Oc3ccc(Cl)cc3)cc2)no1` (centres undefined), the inhibition was 6.9%.

As to `N#C/C(=C\C=C\c1ccccc1)C(=O)NCc1ccco1`, the inhibition was 19.2%.

On to `CCCS(=O)(=O)Nc1cc(C(F)(F)F)ccc1OCCOC`, for which the inhibition was -0.9%.

Take `COc1ccc2nc(C)cc(SCC(=O)O)c2c1`: the inhibition was -24.8% and -30.8%.

Turning to `CC1=NN(c2nc(-c3ccc(Cl)cc3)cs2)C(=O)C1`, the inhibition was 46.6%.

For the molecule `N#Cc1ccc(OCC(O)CS(=O)(=O)c2ccccc2)cc1` (centres undefined), the inhibition was -22.8%.

For the molecule `CC(C)(C)C(=O)NC(CC(=O)O)c1ccccc1` (centres undefined), the inhibition is -18.6%.

Consider `Oc1csc(Cc2nc(-c3ccc4ccccc4c3)cs2)n1`, for which the inhibition is 4.6%.

For `CCOC(=O)c1nnn2c1nc(N1CCOCC1)c1ccccc12`, the inhibition is 3.1%.

Take `Brc1ccc(/C=N/Nc2ccc3ccccc3n2)cc1`: the inhibition is -39.3%.

As for `Oc1[nH]c2ccc(Br)cc2c1N=NC(=S)N1CCOCC1`, the inhibition is 99% (active).

In the case of `CSc1nnc(CNS(=O)(=O)c2ccc(Cl)cc2)n1C`, the inhibition was -7.4%.

Turning to `Cn1c(=O)c(C(=O)Nc2cnccn2)c(O)c2ccccc21`, the inhibition was -52.8%.

For the molecule `CCOC(=O)c1ccc(N2C(=O)CC(C)(CC)CC2=O)cc1`, the inhibition was -5%.

On to `COc1ccc(C(=O)NCCNc2ccc([N+](=O)[O-])cc2)cc1`, for which the inhibition is -51.3%.

Regarding `O=C(NCCc1ccccc1)C(=O)N/N=C/c1ccccc1C(F)(F)F`, the inhibition is -5.8%.

Regarding `Cc1cc(NC(=O)c2ccccc2)n(-c2nc3ccccc3[nH]2)n1`, the inhibition was -15%.

Take `Cc1cc(C(=O)CSc2nnc(-c3ccco3)o2)c(C)n1CC1COc2ccccc2O1` (centres undefined): the inhibition was 43.4%.

For `N#C/C(=C(/O)c1cccc(F)c1)c1nc2ccccc2s1`, the inhibition was 3.7%.

As to `COc1cc(/C=C/C(=O)N2C(=O)c3cccc(N)c3C2=O)cc(OC)c1OC`, the inhibition was 17.4%.

Take `COc1ccccc1NC(=O)CN1CCN(CC(=O)Nc2ccccc2Cl)CC1`: the inhibition was -18.4%.

For the molecule `O=C(O)/C(=C\c1cccs1)Sc1nnc(-c2ccc(F)cc2)o1`, the inhibition was -11.6%.

As for `CCc1c(C)nc(Nc2nc(C)c3ccc(OC)cc3n2)[nH]c1=O`, the inhibition is -7.1%.

As for `CCOC(=O)c1cnc(Nc2nc3ccccc3o2)nc1C`, the inhibition was 78.1% (active).

For `O=C(c1ccc(Cl)cc1)N1CCN(CCc2ccccn2)CC1`, the inhibition is -13%.

For `CC12CN3CC(C)(CN(C1)C3c1ccc(F)cc1)C2` (centres undefined), the inhibition is -30.5%.

On to `CC(=O)c1c(C)[nH]c(C(=O)OCC(=O)Nc2ccc([N+](=O)[O-])cc2Cl)c1C`, for which the inhibition is -9%.

For `NS(=O)(=O)c1ccc(NC(=S)Nc2ccn(Cc3cccc4ccccc34)n2)cc1`, the inhibition was 56.6% (active).

For the molecule `O=[N+]([O-])c1cccc(-c2nc(-c3cccs3)c(-c3cccs3)[nH]2)c1`, the inhibition is 26.4%.

For the molecule `COc1cc(NC(=S)NCc2cccnc2)c(OC)cc1Cl`, the inhibition was -26.2%.

On to `COc1cc(OC)c(NC2c3ccccc3C(=O)N2c2cc(C)ccn2)cc1Cl` (centres undefined), for which the inhibition was -37.7%.

Consider `O=C(/C=C/c1ccccc1)Nc1ncn[nH]1`, for which the inhibition is 59.8% (active).

For the molecule `Cc1ccc(Nc2ncnc3c2nnn3Cc2ccccc2)cc1`, the inhibition is -7.5%.

On to `CCOc1ccccc1NC(=S)N(CCCN1CCOCC1)Cc1cn(C)c2ccccc12`, for which the inhibition was -4.6%.

As for `CC1C(=NO)C(C)C(c2ccc(N(C)C)cc2)NC1c1ccc(N(C)C)cc1` (centres undefined), the inhibition is 4%.

As to `COc1ccc(C2NC(=O)CCC2[N+](=O)[O-])cc1` (centres undefined), the inhibition was -17.7%.

As for `NC(=O)CN1C(=O)C(O)(CC(=O)/C=C\C=C\c2ccccc2)c2ccccc21` (centres undefined), the inhibition is 17.8%.

For the molecule `COc1cccc(-c2c[nH]c(=O)[nH]c2=O)c1`, the inhibition is -6.8%.

Turning to `CC(=O)c1c(C)n(-c2cccc(Cl)c2)c2ccc(O)cc12`, the inhibition is -4.6%.

For the molecule `CCN(CC)S(=O)(=O)c1ccc(NS(=O)(=O)c2ccc(F)cc2)cc1`, the inhibition is 9.7%.

Take `O=[N+]([O-])c1cccc(-c2nnc(C34CC5CC(CC(C5)C3)C4)o2)c1`: the inhibition is 3.3%.

Take `CCOC(=O)Cc1nnc(NC(=O)CSc2nnc3c(n2)[nH]c2ccccc23)s1`: the inhibition was 19%.

As to `O=S(=O)(NC1CCCCC1)c1ccc(Br)s1`, the inhibition is -13.1%.

Regarding `COc1cc(/C=N/Nc2nc(-c3ccc(S(=O)(=O)N(C)C)cc3)cs2)ccc1O`, the inhibition is 31.8% (active).

Consider `O=C(c1ccco1)N1CCN(Cc2nnc(-c3cccc(Br)c3)o2)CC1`, for which the inhibition was 37.7%.

For `Nc1nc(NCC(=O)O)nc(NCc2ccccc2)c1[N+](=O)[O-]`, the inhibition is -13.3%.

As to `O=C(NCCc1ccc(Cl)cc1)c1ccc2nccnc2c1`, the inhibition was -33.2%.

With `N/C(=N\OC(=O)c1cc(Br)ccc1Cl)c1ccccn1`, the inhibition was -19.5%.

Regarding `CCOc1ccc(NS(=O)(=O)c2ccc(C(=O)N(CC)CC(=O)NCc3cccs3)cc2)cc1`, the inhibition was -1.7%.

With `Cc1ccccc1NC(=O)C(=Cc1ccc(C(=O)O)cc1)C(=O)Nc1ccccc1C`, the inhibition was 39.4% (active).

Turning to `COc1ccc(-n2c(C)c(C(C)=O)c(C(C)=O)c2C)cc1OC`, the inhibition is -0.8%.

For the molecule `O=C(Nc1cccc(NC(=O)c2cccs2)c1)c1ccc([N+](=O)[O-])o1`, the inhibition is 36.9% (active).

In the case of `CN(C1=C(NC(=O)c2ccccc2)C(=O)c2ccccc2C1=O)C1CCS(=O)(=O)C1` (centres undefined), the inhibition is -26.1%.

For the molecule `O=C(NCc1ccccc1)c1cc[n+](CC(=O)c2cccs2)cc1`, the inhibition was 3.5%.

In the case of `CC1=CC(C)(C)Nc2ccc(OC(=O)c3ccco3)cc21`, the inhibition is 98.8% (active).

For `CC(NS(=O)(=O)c1ccc2[nH]c(=O)c(=O)[nH]c2c1)C(=O)O` (centres undefined), the inhibition is -25.3%.

`O=C(Nc1cccc(C(=O)O)c1)Nc1ccc2c(c1)OCO2`: the inhibition is 74.1% (active).

For the molecule `CSCCC(NC(=O)c1cccc(C)c1)C(=O)Nc1sccc1C(N)=O` (centres undefined), the inhibition was 68.6% (active).

Turning to `O=C(O)CSc1nnc(-c2ccc3c(c2)OCO3)o1`, the inhibition is 4.3%.

For `CCCS(=O)(=O)N1CCC(C(=O)c2cccc(C(F)(F)F)c2)CC1`, the inhibition was -5.7%.

As for `COc1ccc(/C=C/c2c(-c3ccc(OC)cc3)oc3ccc(-c4ccc(OC)cc4)cc23)cc1`, the inhibition is -16.5%.

Take `NCCc1nnc(SCC(=O)Nc2ccc(Br)cc2)o1`: the inhibition is -15.9%.

As to `CS(=O)(=O)N(CC(=O)Nc1cccnc1)c1ccc2c(c1)OCCO2`, the inhibition was -12.2%.

Consider `Cc1scc(C(=O)Nn2cnnc2)c1-c1ccccc1`, for which the inhibition is -12.5%.

In the case of `CCCc1nc2ccc(N)cc2c(=O)n1Cc1ccccc1Cl`, the inhibition was -43.9%.

As for `Cc1nc2sc3c(NCc4ccco4)ncnc3c2c2c1COC(C)(C)C2`, the inhibition was 20.3%.

For `O=C(CCN1C(=O)c2ccccc2C1=O)OCN1C(=O)c2ccccc2C1=O`, the inhibition is 11.2%.

In the case of `O=S(=O)(C/C(=C/CO)S(=O)(=O)c1ccccc1)c1ccccc1`, the inhibition is 100% (active).

For `COc1ccc(CNC(=S)Nc2ccccc2-c2ccccc2)cc1`, the inhibition was -26.8%.

As for `CC(NC(=O)CCCc1c[nH]c2ccccc12)c1ccc(F)cc1` (centres undefined), the inhibition is 51.3% (active).

For `O=C(Cc1ccc(-n2c(=O)c3ccccc3n(Cc3cccc([N+](=O)[O-])c3)c2=O)cc1)NCC1CCCO1` (centres undefined), the inhibition was 5.4%.

As for `CCCn1c(=O)c(C(=O)NNC(=O)c2ccc(Cl)cc2Cl)c(O)c2ccccc21`, the inhibition was -6.2%.

In the case of `COc1ccc(NC(=O)Cc2c(F)c(F)c(F)c(F)c2F)cc1OC`, the inhibition was 2.8%.

Regarding `COc1ccc(OC)c(C(=O)NC(CC(N)=O)c2ccc(NCCOc3ccccc3)c([N+](=O)[O-])c2)c1` (centres undefined), the inhibition is -4%.

Take `Cc1ccc(-c2onc3ccc(Cl)cc23)cc1`: the inhibition was -3.6%.

On to `COc1ccccc1S(=O)(=O)Nc1cc(S(=O)(=O)N2CCCCC2)ccc1N1CCOCC1`, for which the inhibition was -35.7%.

Regarding `COc1ccc2c(C)cc(SC3CCOC3=O)nc2c1` (centres undefined), the inhibition was -1.1%.

As for `O=C(NNC1=Nc2ccccc2SC1)c1ccc(F)cc1`, the inhibition was 18.7%.

Consider `CCN1C(=O)N(CC)C2C1N(C(C)=O)C(=O)N2C(C)=O` (centres undefined), for which the inhibition was -26.2%.

With `CCC(=O)c1ccc(OCC(=O)Nc2ccc(N3CCOCC3)cc2N2CCOCC2)cc1`, the inhibition is -43.2%.

In the case of `CCn1c(SC)nnc1-c1nnc(SC)n1CC`, the inhibition is -5.7%.

As to `CCn1c(Cc2ccc(OC)cc2)nnc1SCc1nc2ccccc2c(=O)[nH]1`, the inhibition was -38.1%.

Regarding `CC(C)c1ccc2c(c1)C1Cc3ccccc3C1N2` (centres undefined), the inhibition was -15.3%.

As for `Clc1ccc(COn2c(-c3ccc(Cl)cc3)nc3ccccc32)cc1`, the inhibition was -31.8%.

Take `CC1CCCN(CC(=O)Nc2ccc(S(=O)(=O)N3CCCCCC3)cc2)C1` (centres undefined): the inhibition was -8.7%.

Turning to `O=C(CCC(=O)OCC(=O)c1ccc(-c2ccccc2)cc1)Nc1cccc(Cl)c1`, the inhibition is 7.8%.

As for `O=C(OCc1ccc(Cl)cc1)c1cccnc1Cl`, the inhibition was -33%.

`COc1ccccc1NC(=O)CCCN1C(=O)C(c2ccccc2)Oc2cccnc21` (centres undefined): the inhibition was -2.8%.

With `O=C(NC(c1cccnc1)C(F)(F)F)c1cc(COc2ccc3c(c2)CCCC3)on1` (centres undefined), the inhibition is 1.4%.

Consider `O=C(C[N+]1(CC#Cc2ccccc2)CCCCC1)c1ccc(Cl)cc1`, for which the inhibition was -15.6%.

Regarding `COc1cc([N+](=O)[O-])ccc1NC(=S)NNC(=O)c1ccc2c(c1)OCO2`, the inhibition was 15.2%.

For `CC(=O)N1c2ccccc2C(C)(C)C2CCC(C)CC21` (centres undefined), the inhibition is -5.9%.

Take `COc1ccc(C)cc1Nc1n[n+](-c2ccccc2)c(-c2ccc(NC(C)=O)cc2)s1`: the inhibition is -19%.

One may read the inhibition as the drop in the measured response relative to a control, in per cent.

Values taken from PubChem BioAssay AID1578 (Sanford-Burnham Center for Chemical Genomics, 2009).
